Screens: PubChem BioAssay, National Center for Advancing Translational Sciences (NCATS)
The list is not random: actives were taken first. Their share in the collection is about 8.5%.
GoLoco inh red: blocks human Gai1 binding to RGS12 GoLoco peptide, red readout | P63096 | Gai1:RGS12 GoLoco peptide FP, rhodamine, 10 min | Potency, µM (doses to about 61.6 µM), for inactives: at the top dose activity, negative = inhibition, actives largely listed as inhibitors | actives 0.44% (n = 230,000) | AID 880; active = well fitted inhibition curve with a large enough effect, not every such curve was filed as active; inactive = no such curve, though single readings can be large or run the other way; note: potency is the fitted concentration of half-maximal effect; nearly all actives have a fitted effect of over 30% in size
Target sequence (P63096 whole entry, looked up): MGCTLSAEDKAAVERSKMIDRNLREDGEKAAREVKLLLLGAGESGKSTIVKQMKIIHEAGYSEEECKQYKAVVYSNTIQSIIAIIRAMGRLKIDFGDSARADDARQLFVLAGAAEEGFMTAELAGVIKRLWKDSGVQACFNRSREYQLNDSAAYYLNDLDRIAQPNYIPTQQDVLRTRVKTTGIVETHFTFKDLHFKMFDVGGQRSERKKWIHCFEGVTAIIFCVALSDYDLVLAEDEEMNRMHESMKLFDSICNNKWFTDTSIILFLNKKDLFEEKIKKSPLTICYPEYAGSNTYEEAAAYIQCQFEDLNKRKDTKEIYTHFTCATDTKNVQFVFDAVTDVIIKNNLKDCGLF
NPSR antag: blocks cAMP signaling of the human neuropeptide S receptor; Q6W5P4; CHO-NPSR cells, cAMP TR-FRET, antagonist mode; Potency, µM (titrated, usually from 38.3 µM), inactives show at the top dose activity change, negative = inhibition, usual class: inhibitors; actives 1% (n = 220,000); AID 1461; active = well fitted curve in the direction sought with a large enough effect; inconclusive = small, poorly fitted or top-dose-only effect, or another doubt; inactive = no such curve, though single readings can be large; an effect the other way counts as inactive or inconclusive; note: potency is the fitted concentration of half-maximal effect; nearly all actives have a fitted effect of over 50% in size
JMJD2E inh: JMJD2E (human) inhibition. B2RXH2. JMJD2E catalytic domain, FDH-coupled NADH fluorescence (FDH is formaldehyde dehydrogenase). Potency, µM (series often up to 57.1 µM), without a hit: at the top dose activity change, negative = inhibition, actives largely listed as inhibitors. actives 1.6% (n = 230,000);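 note: potency is the fitted concentration of half-maximal effect; 0% = wells with enzyme and -100% = buffer wells without enzyme; nearly all actives have a fitted effect of over 50% in size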
Target sequence (B2RXH2 1-337 limits assumed): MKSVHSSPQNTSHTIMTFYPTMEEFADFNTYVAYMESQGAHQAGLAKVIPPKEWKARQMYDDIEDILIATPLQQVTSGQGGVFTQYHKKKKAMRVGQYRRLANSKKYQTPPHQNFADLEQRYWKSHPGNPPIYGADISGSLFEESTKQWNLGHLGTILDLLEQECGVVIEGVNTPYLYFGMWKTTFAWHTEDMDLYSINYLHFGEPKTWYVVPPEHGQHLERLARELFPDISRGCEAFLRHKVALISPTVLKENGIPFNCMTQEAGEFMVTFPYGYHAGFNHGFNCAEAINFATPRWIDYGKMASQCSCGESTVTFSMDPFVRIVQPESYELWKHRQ
Coupling enz: coupling enzyme interference in Giardia aldolase counter-screen; coupling enzyme system counterscreen, AmpLite Red fluorescence; activity change, negative = inhibition, % at 58.2 µM, hits read low; actives 0.67% (n = 290,000); in the data active = activity change below about -30%
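Activity here indicates interference with the coupling reaction, not aldolase inhibition. Compounds at 57.5 uM final met coupling enzymes for 10 min at RT; substrate and AmpLite Red detection followed, with a 525/598 nm fluorescence read after 20 min.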
ALDH1A1 block: blocks purified human ALDH1A1 activity; AID 1030; Potency, µM (top dose mostly 75.3 µM), for inactives: top-dose activity, negative = inhibition, most hits filed as inhibitors; actives 7.3% (n = 220,000); Purified ALDH1A1, NADH fluorescence, propionaldehyde substrate;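 note: potency is the fitted concentration of half-maximal effect; plate controls were no enzyme wells and a reference inhibitor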
Sfp inh: blocks B. subtilis Sfp PPTase activity; Q9F4F7; Biochemical Sfp PPTase activity, qHTS; Potency, µM, inactives show largest response in the series, negative = inhibition, actives largely listed as inhibitors; actives 3.5% (n = 310,000); AID 1490; active = well fitted curve in the direction sought with a large enough effect; inconclusive = small, poorly fitted or top-dose-only effect, or another doubt; inactive = no such curve, though single readings can be large; an effect the other way counts as inactive or inconclusive;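 note: the enzyme is Sfp with the accession as filed and its product quenches rhodamine fluorescence; potency is the fitted concentration of half-maximal effect; 0% = enzyme reaction without inhibitor and -100% = no enzyme wells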
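Compounds were incubated with enzyme (final 15 nM) for 15 min at room temperature before substrate addition started the reaction. Fluorescence at 525 nm excitation, 598 nm emission was recorded immediately and after 30 minutes.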
* = called active by the depositor; ? = inconclusive; / = not tested or not shown; ! = not confirmed by another sample; [ ] = remark or other dose. Unless noted, calls come from the whole dose curve; as a rule, active = well fitted inhibition curve with a large enough effect (not every such curve was filed as active); inconclusive = small, poorly fitted or top-dose-only effect, or another doubt; inactive = no such curve, though single readings can be large or run the other way. Unless noted, % is set by controls: 0 for no effect and ±100 for the full control effect.

SMILES	GoLoco inh red	NPSR antag	JMJD2E inh	Coupling enz	ALDH1A1 block	Sfp inh
CCn1nc(C)cc1-c1nnc(Sc2ncc([N+](=O)[O-])s2)n1C	/	/	/	-2	/	45µM*
Cc1cccc2sc(NC(=O)[C@H](C)N3C(=O)C4CC=CCC4C3=O)nc12 (stereo partly specified)	-5%	20%	-2%	2	14µM*	11%
COc1ccccc1-n1c(SCC(=O)O)nc2c(sc(=S)n2-c2ccc(C)c(C)c2)c1=O	/	/	/	-13	/	-4%
CCN1CCN(c2ccc(N=Cc3ccc(O)cc3O)cc2)CC1	14%	-8%	14µM*	-4	-6%	-2%
Cc1cc(OC(C)C(=O)NCC2CCCO2)cc(C)c1Cl (stereo unspecified)	/	/	/	/	/	-6%
CC(=O)N1c2ccc(S(=O)(=O)N(C)C3CCCCC3)cc2CC1C (stereo unspecified)	/	/	/	/	/	10%
COc1ccc(/C=N/NC(=O)c2cccnc2)cc1COc1ccc([N+](=O)[O-])c(C)c1	1%	35%	-19%	2	10µM*	6%
CCSC1=NC(=O)/C(=C2/C=Cc3ccccc3N2CC)S1	1.3µM*	-24%[46.1 µM]	-5%	-2	-3%	?
CCc1ccccc1NC(=S)N(CCc1ccncc1)C(C)C	-1%	3%	8%	2	11%	7%
Cc1ccc(S(=O)(=O)N2c3ccc(S(N)(=O)=O)cc3CC2C)cc1 (stereo unspecified)	9%	-5%	7%	-3	25µM*	-5%
COc1cc(C(Nc2ccc3c(c2)OCO3)C(=O)NC2CCCCC2)cc(OC)c1OC (stereo unspecified)	0%	5%[46.1 µM]	28µM*	-21	0.63µM*	13µM*
Cc1ccc(S(=O)(=O)N(Cc2cc3ccccc3[nH]c2=O)c2cccc(C)c2)cc1	5%	?	2%	3	-15%	10%
CC1Cc2ccccc2N1C(=O)COC(=O)CNC(=O)c1ccc(Br)o1 (stereo unspecified)	-4%	-5%[46.1 µM]	4%	4	28µM*	3%
Cc1ccc(-c2nn(-c3ccccc3)cc2CNCc2ccccc2)cc1	12%	?	-29%	1	22µM*	18µM*
OCCC1CN(CCCc2ccccc2)CCN1Cc1ccc(F)cc1 (stereo unspecified)	/	/	/	5	/	26%
O=C(NCCSC1CCCCC1)c1ccccc1	13%	-7%	2%	-1	?	15%
CC(C)(C)NC(=O)C(c1ccncc1)N(C(=O)c1csnn1)C1CC1 (stereo unspecified)	-3%	-2%[46.1 µM]	-1%	3	10µM*	8%
O=C(NC(NC(=S)N1CCOCC1)C(Cl)(Cl)Cl)c1ccc(Cl)cc1 (stereo unspecified)	6%	-2%	-6%	3	-7%	19%
c1ccc(-c2ccc(CNC3CC3)cc2)cc1	/	/	/	2	/	6%
COc1ccc(-c2cc(C(=O)Nc3cc(C)n(Cc4ccc(Cl)cc4)n3)no2)cc1OC	18%	-4%[46.1 µM]	?	2	?	71µM*
COc1ccccc1NC(=O)C1CCN(C(=O)C2CC(=O)N(c3ccc(C)cc3)C2)CC1 (stereo unspecified)	/	/	/	0	/	13%
O=c1[nH]c(SCc2ccccc2F)nc2ccccc12	3%	31%	?	0	?	6%
COC(=O)c1c(NC(=O)CSc2nnc3ccccn23)sc2c1CCC2	14%	17%	?	2	-6%	-1%
CCOC(=O)CSC1=C(C#N)C(c2ccc(OC)cc2)C2=C(CC(C)(C)CC2=O)N1 (stereo unspecified)	-23%	-20%[46.1 µM]	6%	-5	?	35µM*
CCC1(c2ccc(Cl)cc2)NC(=S)N(c2ccccc2)N1 (stereo unspecified)	10%	-12%[46.1 µM]	?	4	13µM*	56µM*
SMILES	GoLoco inh red	NPSR antag	JMJD2E inh	Coupling enz	ALDH1A1 block	Sfp inh
N#CC1=C(Nc2ccccc2)SC=C(c2ccccc2)N=C1N1CCOCC1	7%	0%[46.1 µM]	-11%	2	25µM*	-15%
CCCCN(C)C(=O)C1CCN(Cc2cccc(OCc3ccccc3)c2)CC1	/	/	/	8	/	-21%
O=C(CCN1CCCCCC1)c1ccccc1	1%	-4%[46.1 µM]	0%	0	6.3µM*	6%
Clc1cccc(CN2CCC(Cc3ccccc3)CC2)c1	/	-6%[46.1 µM]	?	-4	20µM*	?
CN(C)C(=S)c1ccc2ccccc2n1	2%	-4%[46.1 µM]	9%	-1	8%	15%
O=C(COc1cccc2c1CCN(Cc1ccccc1)C2=O)NCc1ccco1	56%	-3%	2%	0	20µM*	14%
COc1cc(NC(=S)NC(=O)c2ccccc2C)ccc1NC(=O)c1cccs1	16%	-13%[46.1 µM]	-4%	0	25µM*	4%
O=C(CNC(=O)c1ccc2ccccc2c1)NCc1ccc(F)cc1	/	/	/	3	/	7%
Brc1ccc(OCc2ccccc2)c(CNCc2ccncc2)c1	1%	-10%[46.1 µM]	-4%	-12	2µM*	79µM*
Cc1ccc(N2C(=O)[C@@H]3C(c4cccnc4)=NO[C@@H]3C2=O)cc1	-33%	9%	?	2	/	50µM*
CC1(C)Cc2c(sc3ncnc(N)c23)CO1	-8%	-12%[46.1 µM]	-7%	0	10%	16%
CCn1c(-c2ccc(C(C)(C)C)cc2)n[nH]c1=S	10%	1%[46.1 µM]	?	0	?	-29%
O=C(/C=C/c1ccco1)c1ccc(O)cc1	3%	-22%	?	2	15µM*	22µM*
O=C(NNC(=O)c1cnccn1)c1cccc([N+](=O)[O-])c1	0%	15%[46.1 µM]	-4%	0	?	2.5µM*
CN(CCCNC(=O)c1cc2c(Cl)nc3ccccc3c2s1)Cc1ccccc1	5%	-20%	-28%	-1	28µM*	79µM*
FC(F)(F)c1ccnc(NCc2ccco2)n1	6%	16%	-4%	-1	/	5%
CC(C)(C)c1ccc2c(c1)C(=O)c1ccccc1C2=O	/	-12%[46.1 µM]	2%	6	?	-13%
O=C(O)c1cc(-c2ccc(Cl)s2)nc2ccccc12	8%	6.3µM*	?	5	?	-6%
O=C(N/N=C/c1ccccn1)c1ccncc1	/	/	/	0	/	20µM*
O=C(Nc1ccncc1)c1ccc2c(c1)C(=O)N(C1CCCCC1)C2=O	-9%	-13%[46.1 µM]	-6%	1	7.1µM*	3%
